Results on 42 sequences are retold here after article PMC7819943, “Rice protein-binding microarrays: a tool to detect cis-acting elements near promoter regions in rice”.

Whole data set: some 68,000 sequences, median “fluorescence intensity (a.u.)” near 9,100, cut for the highest 2% near 16,000. What follows is part of a selection rich in the highest values, with near analogues and random picks from the rest.

Sequence of OsWRKY34 (Q0JBA9 entry or part of it): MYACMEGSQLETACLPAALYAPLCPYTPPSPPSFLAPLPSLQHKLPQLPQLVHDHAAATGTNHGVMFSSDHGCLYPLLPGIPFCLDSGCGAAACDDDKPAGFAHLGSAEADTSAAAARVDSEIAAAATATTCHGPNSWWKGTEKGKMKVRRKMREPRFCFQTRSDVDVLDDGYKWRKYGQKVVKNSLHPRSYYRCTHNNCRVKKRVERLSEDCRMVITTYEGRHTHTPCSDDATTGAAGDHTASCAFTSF

This assay concerns the target OsWRKY34 (Oryza sativa, UniProt Q0JBA9 1-250). Description: protein-binding microarray (RPBM); PBS, 2% BSA, 51.3 ng/ul salmon testes DNA, 50 uM zinc acetate, 200 nM TF, 25 C, 1 h; high values mean tight binding. As to conditions: protein: recombinant; tags: N-terminal polyhistidine and DsRed monomer fusion (pET32a); label: CyDye5-dUTP incorporated in the synthesized complementary strand; 3' TTTTT single-stranded linker to array surface; dsDNA, one strand shown. The method in brief:
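An Axon 4000B scanner gave the binding signal as per-feature fluorescence intensity in arbitrary units. This followed washing of a custom Agilent array that had been incubated for 1 h at 25 °C with 200 nM protein in PBS, 2% BSA, salmon testes DNA and 50 µM zinc acetate. The proteins were transcription factors fused at the N-terminus to polyhistidine and DsRed, expressed in E. coli BL21-CodonPlus and purified on Ni–NTA.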
For the sequence “GGAGATCCTGAGGCAGCGGGGAGAGGGGAGGTGGGCGATGCGGAGTCACCTAGTGCAG”, the binding signal is 10500 fluorescence intensity (a.u.).

As to “ACTACTTCCTCTGTTTCTAAATATTTGACGACGTTGATTTCGGAGTCACCTAGTGCAG”, the binding signal was 8050 fluorescence intensity (a.u.).

As for “ACAGAACGAACCACCTATACGTACGTTTTCTCTCTTTTGACGGAGTCACCTAGTGCAG”, the binding signal is 8040 fluorescence intensity (a.u.).

On to “GTTAAATTCGAGGGGTTTCTTGTAATTTCGGGGTGGATAACGGAGTCACCTAGTGCAG”, for which the binding signal was 16500 fluorescence intensity (a.u.).

In the case of “TTCTTCTAGAGGAGGAGGAGGCGGCGGGGCGGCGGGCGAGCGGAGTCACCTAGTGCAG”, the binding signal was 17300 fluorescence intensity (a.u.).

For the sequence “ACGCCCGCTTGATCCGCCTGCTGCGCGCGCGCGAGTTTTTCGGAGTCACCTAGTGCAG”, the binding signal was 9160 fluorescence intensity (a.u.).

On to “GCTCTCTTTCCGCTTCTACCCTCGTCACGTCCACGAAATCCGGAGTCACCTAGTGCAG”, for which the binding signal was 14900 fluorescence intensity (a.u.).

“GATAGGGTTAGGGATGGATAGGGTTTCCTTGAGGGTAGTTCGGAGTCACCTAGTGCAG”: the binding signal is 16400 fluorescence intensity (a.u.).

Consider “TATAGGTATTCACTACCTTATCATTTATTCATACCTTGTTCGGAGTCACCTAGTGCAG”, for which the binding signal is 8060 fluorescence intensity (a.u.).

With “GGTGGTTTGAATTTGGTGTGGCGTTTTTCTTGGGCAGGGGCGGAGTCACCTAGTGCAG”, the binding signal is 21500 fluorescence intensity (a.u.).

As to “GTTGACTTTTTAGTACGTGTTTGACCATTCGTCTTATTCACGGAGTCACCTAGTGCAG”, the binding signal is 10100 ± 646 fluorescence intensity (a.u.).

With “GATGACGTTGTTAACTTTTTATCACACGTTTGACCATTCGCGGAGTCACCTAGTGCAG”, the binding signal was 8510 fluorescence intensity (a.u.).

Regarding “ATAGATGACGCCGTTAACTTTTTCTCACATGTTTAACCATCGGAGTCACCTAGTGCAG”, the binding signal was 10200 fluorescence intensity (a.u.).

For “CCATGTCCGGATTCTCTAGGATTGCCTCCAATTTCTTCGCCGGAGTCACCTAGTGCAG”, the binding signal was 8890 fluorescence intensity (a.u.).

“TGCGTACACTCCTTTGAAACCCCATTGCTATGTAGACAATCGGAGTCACCTAGTGCAG”: the binding signal was 8020 fluorescence intensity (a.u.).

In the case of “CACTCGTTTTCAGATCATTTTCCATGGCGCCATGGCGCCTCGGAGTCACCTAGTGCAG”, the binding signal is 8500 fluorescence intensity (a.u.).

In the case of “TGTGATAGGCTTCAATGTTTAATCTCACCATCGATTGTTACGGAGTCACCTAGTGCAG”, the binding signal is 9500 fluorescence intensity (a.u.).

On to “TTTTATAATATGTTATTGTAGCAGTTTTTGTGAGCTATTACGGAGTCACCTAGTGCAG”, for which the binding signal was 8100 fluorescence intensity (a.u.).

Consider “TGTTGGGTTGGGTTGGGTTGGGTTGGGTCCGTCCGATGAACGGAGTCACCTAGTGCAG”, for which the binding signal was 24200 fluorescence intensity (a.u.).

For “GAACGGTCAAACATGTGCTAAAAAGTCAACGGTGTCAAACCGGAGTCACCTAGTGCAG”, the binding signal is 10100 fluorescence intensity (a.u.).

Turning to “GGGGTGTTTGGTTGAGGGGTGGGTGGGATGGATTGGTCCTCGGAGTCACCTAGTGCAG”, the binding signal was 32300 fluorescence intensity (a.u.).

Consider “CCTTGACAGATTAATCCTACGTTTTGACCCCATATGTTTTCGGAGTCACCTAGTGCAG”, for which the binding signal is 8880 fluorescence intensity (a.u.).

Regarding “CGGTGGTGGTGGATGCTGGCGCTGGCGGTGGGCGCGAGCTCGGAGTCACCTAGTGCAG”, the binding signal is 10100 fluorescence intensity (a.u.).

As to “TCTCTCTCTCGTGCGTCACCTCCTCGCGTGCTCAGCGCCGCGGAGTCACCTAGTGCAG”, the binding signal is 8780 fluorescence intensity (a.u.).

For the sequence “CTTTTGCAACTCAAGCTACTATATCTATGATGGCATCTGACGGAGTCACCTAGTGCAG”, the binding signal was 8400 fluorescence intensity (a.u.).

For “TTTACATATCTATCTTTTTTTTTTGTTTTTTCTCGCTTTTCGGAGTCACCTAGTGCAG”, the binding signal was 8460 fluorescence intensity (a.u.).

Consider “TTTTGGATTTTGTTTCATTTTTTTTACATGCATTGGATTACGGAGTCACCTAGTGCAG”, for which the binding signal is 8120 fluorescence intensity (a.u.).

Regarding “AAGGGGATCGGAGATGCCGCTGGGCAAGTACTACTGCGACCGGAGTCACCTAGTGCAG”, the binding signal was 29900 fluorescence intensity (a.u.).

Consider “ACTCCCTCCGTATTTTAATATATGACGCCGTTGACTTATTCGGAGTCACCTAGTGCAG”, for which the binding signal is 13800 fluorescence intensity (a.u.).

On to “CCATTCCGCCCACTAGCTTTCTCTCTCTATTTTCTTTTTCCGGAGTCACCTAGTGCAG”, for which the binding signal was 16800 fluorescence intensity (a.u.).

As for “GAAAGTGGGAGAGAGAATAGGTTGGGGTGGTTGGTTTGGGCGGAGTCACCTAGTGCAG”, the binding signal was 14700 fluorescence intensity (a.u.).

Turning to “CGCCTCGCGGCAGGCAGCCGAGCTGTCTCCAACCGTGCCGCGGAGTCACCTAGTGCAG”, the binding signal was 37300 fluorescence intensity (a.u.).

For the sequence “TTGTTCTTCTTTTTTGGTCTGGTTTTTTTTGTGGTTTCTTCGGAGTCACCTAGTGCAG”, the binding signal was 16700 fluorescence intensity (a.u.).

On to “TAGATGATGCTGTTAACTTTTTCTCACATGTTTGACCATTCGGAGTCACCTAGTGCAG”, for which the binding signal was 12700 fluorescence intensity (a.u.).

As for “AAACGCTGTGGTGGGTGGTGGTGCGGATGGGGAGGTGTGGCGGAGTCACCTAGTGCAG”, the binding signal was 14100 fluorescence intensity (a.u.).

Take “ATTTCTGCAGACCCATTTTGCTTTTGAAACACTGCTGATTCGGAGTCACCTAGTGCAG”: the binding signal was 9790 fluorescence intensity (a.u.).

On to “AGTGGATGAGTTTGAGTTTTAGGATTTAGTGGGGTATTATCGGAGTCACCTAGTGCAG”, for which the binding signal is 15100 fluorescence intensity (a.u.).

As to “AATGTGGTGGTGGTGGTGGTGAACGGAGGAGGGAGGGAGCCGGAGTCACCTAGTGCAG”, the binding signal was 13000 fluorescence intensity (a.u.).

For the sequence “TTCCTTTTTTTATGCAACTTTGACAAGCCTAATAGATATACGGAGTCACCTAGTGCAG”, the binding signal is 8500 fluorescence intensity (a.u.).

Turning to “TTGAGAGCTGGAGGCGCAGGCTGGGATCGGCGGAGCCATGCGGAGTCACCTAGTGCAG”, the binding signal is 63200 fluorescence intensity (a.u.).

Turning to “TGTTGACTTTTTAAAACATGTTTGACCGTTCATATTATTCCGGAGTCACCTAGTGCAG”, the binding signal is 15700 fluorescence intensity (a.u.).

On to “ATTCTGTTATGAACTATGTAAACCTTCTCATGTATATTCACGGAGTCACCTAGTGCAG”, for which the binding signal was 8840 fluorescence intensity (a.u.).
